Measurements taken from PubChem BioAssay (EPA / NIEHS).
Calls of active or inactive are those of the source. The calls were made as follows: active = hit-call score of the fitted dose curve at least 0.9, where 1 is the maximum; inactive = score below 0.9.

Target: Paired box protein Pax-6 (Homo sapiens) (UniProt P26367)
Sequence (P26367 whole entry, looked up): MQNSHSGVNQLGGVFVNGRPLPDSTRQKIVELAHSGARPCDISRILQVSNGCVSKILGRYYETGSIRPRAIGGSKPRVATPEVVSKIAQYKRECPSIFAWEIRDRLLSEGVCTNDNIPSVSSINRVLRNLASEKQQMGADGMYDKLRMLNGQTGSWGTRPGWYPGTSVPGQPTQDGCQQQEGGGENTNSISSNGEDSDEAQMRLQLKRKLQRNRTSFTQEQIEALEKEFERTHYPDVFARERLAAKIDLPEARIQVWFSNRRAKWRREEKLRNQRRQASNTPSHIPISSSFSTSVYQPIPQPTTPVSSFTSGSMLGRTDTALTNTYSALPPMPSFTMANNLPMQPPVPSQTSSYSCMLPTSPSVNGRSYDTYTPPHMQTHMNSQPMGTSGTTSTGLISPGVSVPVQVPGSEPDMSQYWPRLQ
Test: ATG_Pax6_CIS: Attagene CIS-FACTORIAL HepG2 Assay for human Paired Box 6 (PAX6) (AID 2282956)
Conditions: HepG2 CIS-FACTORIAL PAX6 reporter transcription, RNA readout; actives raise or lower the signal
Procedure, shortened: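 Read-out is reporter transcript level, measured by RT-PCR with fluorescent primer extension and capillary electrophoresis after 24 h dosing of transfected HepG2 cells. Activity in either direction fitted relative to DMSO control.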
In the case of `CCNc1cccc(C)c1`, the outcome is reported as “inactive”. With `COc1cccc2c1C(=O)c1c(O)c3c(c(O)c1C2=O)C[C@@](O)(C(=O)CO)C[C@@H]3O[C@H]1C[C@H](N)[C@H](O)[C@H](C)O1` the outcome was “inactive”. With `CN[C@H]1CC[C@@H](c2ccc(Cl)c(Cl)c2)c2ccc(S(N)(=O)=O)cc21` the outcome was “inactive”. In the case of `O=c1c(O)c(-c2ccc(O)c(O)c2)oc2cc(O)cc(O)c12`, the outcome is reported as “inactive”. In the case of `NCC1(Cc2noc(=O)[nH]2)CCCCC1`, the outcome is reported as “inactive”. With `Oc1ccc2ccccc2c1N=Nc1ccccc1` the outcome was “inactive”. In the case of `Cc1ccccc1Cl`, the outcome is reported as “inactive”. In the case of `C[C@]12C=CC(=O)C=C1CC[C@@H]1[C@@H]2C(=O)C[C@@]2(C)[C@H]1CC[C@]2(O)C(=O)CO`, the outcome is reported as “inactive”. In the case of `COc1cc(C=O)ccc1O`, the outcome is reported as “inactive”. In the case of `CCCCCCCCCCC`, the outcome is reported as “inactive”. For `Cc1cccc(C)c1O`, the outcome was “inactive”. In the case of `CCCCC(CC)COC(=O)CC(C(=O)OCC(CC)CCCC)S(=O)(=O)O` (stereo not given), the outcome is reported as “inactive”. With `CC(=O)OCCOCCOCCOC(C)=O` the outcome was “inactive”. With `CC1=C(/C=C/C(C)=C/C=C/C(C)=C/CO)C(C)(C)CCC1` the AC50 was 49.1 µM (active). In the case of `CC(C)(C)c1cc(O)c(C(C)(C)C)cc1O`, the AC50 is reported as 34.3 µM (active). With `CNC(=O)[C@H]1O[C@@H](n2cnc3c(NCc4cc(Cl)ccc4OCc4cc(C)no4)ncnc32)[C@H](O)[C@@H]1N` the outcome was “inactive”. With `COc1cc(S(=O)(=O)O)c(C)cc1N=Nc1c(O)ccc2cc(S(=O)(=O)O)ccc12` the outcome was “inactive”. For `CC(=O)C(C)=CC1C(C)=CCCC1(C)C` (stereo not given), the outcome was “inactive”. With `Cc1ccc(C)c(C)c1` the outcome was “inactive”. With `COc1ccc(S(=O)(=O)N2C(=O)[C@@](c3ccccc3OC)(N3C[C@H](O)C[C@H]3C(=O)N(C)C)c3cc(Cl)ccc32)c(OC)c1` the AC50 was 64.1 µM (active). For `COc1ccc(C)cc1N`, the outcome was “inactive”. With `CCCCN(CCCC)CCCC` the outcome was “inactive”. For `CCCCc1ccc2c(n1)[C@@H](c1ccc(OC)cc1C[C@H](C)C(=O)O)[C@H](C(=O)O)[C@H]2c1ccc2c(c1)OCO2`, the outcome was “inactive”. For `CCCCCCC(=O)OCC`, the outcome was “inactive”. With `COc1cc(/C=C/C(=O)CC(=O)/C=C/c2ccc(O)c(OC)c2)ccc1O` the AC50 was 46.6 µM (active). For `CCc1c(C(=O)NN2CCCCC2)nn(-c2ccc(Cl)cc2Cl)c1-c1ccc(Br)cc1`, the AC50 was 1.75 µM (active). In the case of `CC(=O)OC/C=C(\C)CCC=C(C)C`, the outcome is reported as “inactive”. For `CCCCCCOCCO`, the outcome was “inactive”. With `CCOc1ccc2c(c1)C(C)=CC(C)(C)N2` the AC50 was 100 µM (active). With `CCCCOC(=O)CCCCCCCCC(=O)OCCCC` the outcome was “inactive”.

Test system: not listed separately
Test: ATG_PXRE_CIS: Attagene CIS-FACTORIAL HepG2 Assay for human Pregnane X Receptor Element (PXRE) (AID 2282957)
Conditions: HepG2 Attagene CIS-FACTORIAL PXRE reporter, mRNA; actives raise or lower the signal
Procedure, shortened: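 Bidirectional activity, baselined to DMSO, derived from reporter mRNA fluorescence (RT-PCR plus capillary electrophoresis) in HepG2 cells bearing cis-promoter reporter units, 24 h exposure.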
In the case of `O=c1c(O)c(-c2ccc(O)c(O)c2)oc2cc(O)cc(O)c12`, the AC50 is reported as 76.2 µM (active). For `Oc1ccc2ccccc2c1N=Nc1ccccc1`, the AC50 was 7.05 µM (active). In the case of `C[C@]12C=CC(=O)C=C1CC[C@@H]1[C@@H]2C(=O)C[C@@]2(C)[C@H]1CC[C@]2(O)C(=O)CO`, the AC50 is reported as 55.6 µM (active). In the case of `CCCCCCCCCCC`, the outcome is reported as “inactive”. For `CCCCN(CCCC)CCCC`, the AC50 was 26.5 µM (active). For `CCCCc1ccc2c(n1)[C@@H](c1ccc(OC)cc1C[C@H](C)C(=O)O)[C@H](C(=O)O)[C@H]2c1ccc2c(c1)OCO2`, the outcome was “inactive”. In the case of `CCCCOC(=O)CCCCCCCCC(=O)OCCCC`, the outcome is reported as “inactive”.

Test system: not listed separately
Test: ATG_PPRE_CIS: Attagene CIS-FACTORIAL HepG2 Assay for human Peroxisome Proliferator-activated Response Element (PPRE) (AID 2282958)
Conditions: HepG2 PPRE cis-element reporter, Attagene transcription factor profiling; actives raise or lower the signal
Procedure, shortened: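 Transcript-level reporter induction in transfected HepG2 cells after 24 h chemical exposure, quantified by fluorescence from RT-PCR products separated by capillary electrophoresis.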
In the case of `CCNc1cccc(C)c1`, the outcome is reported as “inactive”. In the case of `COc1cccc2c1C(=O)c1c(O)c3c(c(O)c1C2=O)C[C@@](O)(C(=O)CO)C[C@@H]3O[C@H]1C[C@H](N)[C@H](O)[C@H](C)O1`, the outcome is reported as “inactive”. For `CN[C@H]1CC[C@@H](c2ccc(Cl)c(Cl)c2)c2ccc(S(N)(=O)=O)cc21`, the outcome was “inactive”. With `NCC1(Cc2noc(=O)[nH]2)CCCCC1` the outcome was “inactive”. For `Cc1ccccc1Cl`, the outcome was “inactive”. In the case of `COc1cc(C=O)ccc1O`, the outcome is reported as “inactive”. With `Cc1cccc(C)c1O` the outcome was “inactive”. With `CCCCC(CC)COC(=O)CC(C(=O)OCC(CC)CCCC)S(=O)(=O)O` (stereo not given) the outcome was “inactive”. In the case of `CC(=O)OCCOCCOCCOC(C)=O`, the outcome is reported as “inactive”. With `CC1=C(/C=C/C(C)=C/C=C/C(C)=C/CO)C(C)(C)CCC1` the AC50 was 47.6 µM (active). With `CC(C)(C)c1cc(O)c(C(C)(C)C)cc1O` the AC50 was 30.9 µM (active). In the case of `CNC(=O)[C@H]1O[C@@H](n2cnc3c(NCc4cc(Cl)ccc4OCc4cc(C)no4)ncnc32)[C@H](O)[C@@H]1N`, the outcome is reported as “inactive”. With `COc1cc(S(=O)(=O)O)c(C)cc1N=Nc1c(O)ccc2cc(S(=O)(=O)O)ccc12` the outcome was “inactive”. In the case of `CC(=O)C(C)=CC1C(C)=CCCC1(C)C` (stereo not given), the outcome is reported as “inactive”. In the case of `Cc1ccc(C)c(C)c1`, the outcome is reported as “inactive”. With `COc1ccc(S(=O)(=O)N2C(=O)[C@@](c3ccccc3OC)(N3C[C@H](O)C[C@H]3C(=O)N(C)C)c3cc(Cl)ccc32)c(OC)c1` the AC50 was 76.8 µM (active). In the case of `COc1ccc(C)cc1N`, the outcome is reported as “inactive”. In the case of `CCCCCCC(=O)OCC`, the outcome is reported as “inactive”. For `COc1cc(/C=C/C(=O)CC(=O)/C=C/c2ccc(O)c(OC)c2)ccc1O`, the outcome was “inactive”. For `CCc1c(C(=O)NN2CCCCC2)nn(-c2ccc(Cl)cc2Cl)c1-c1ccc(Br)cc1`, the outcome was “inactive”. For `CC(=O)OC/C=C(\C)CCC=C(C)C`, the outcome was “inactive”. For `CCCCCCOCCO`, the outcome was “inactive”. In the case of `CCOc1ccc2c(c1)C(C)=CC(C)(C)N2`, the AC50 is reported as 78.8 µM (active).
